Experimental data taken from PubChem BioAssay (NCI).
Where “and” joins values, the source holds several entries; their conditions need not be identical. Equal entries are not always repeated. About 83,000 compounds went through this panel and 20% of them were active in at least one assay; those are over-represented in the sample as a whole.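 Assay: single dose, 48 h. Readout: percent growth (0 = no net growth; negative = cell death). Active: <10.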 Unmarked numbers belong to inactive results. Calls of active or inactive are those of the source.

Test system: MOLT-4 leukemia
Assay: NCI-60 one-dose screen, 48 h (100 = growth as untreated, 0 = no growth, -100 = all killed)
Conditions: 0.01 µM
Method: Growth inhibition of the MOLT-4 human tumor cell line is measured as a screen for anti-cancer activity. Cells are grown in 96 well plates and exposed to the test compound for 48 hours. Compounds are tested at a single concentration, which is 10^-5 M for most compounds. The reported endpoint is percent growth (GI% or GIPRCNT), where numbers from 0 - 100% represent growth inhibition, and numbers from -100% - 0 represent cell death. For example, a value of 40 represents 60% growth inhibition. A value of 0 means no net growth occurred over the course of the experiment. A value of -40 indicates 40% of cells at the beginning of the experiment died by the end of the experiment. A value of -100 means all cells are dead at the end of the experiment.
NCI-60 Human Tumor Cell Lines Screen was performed using the standard one-dose NCI protocol, which is described in more detail at https://dtp.cancer.gov/discovery_development/nci-60/default.htm.
Compounds with GIPRCNT values below 10 were considered active. Activity score was based on GIPRCNT using the following formula: […]
Score is 0 for GIPRCNT values of 100 or above, 50 for GIPRCNT values of 0, and 100 for GIPRCNT values of -100.

Compound	growth [%]
CC(=O)O[C@H]1C(=O)[C@@]2(C)[C@H]([C@H](OC(=O)c3ccccc3)[C@]3(O)C[C@H](OC(=O)[C@H](O)[C@@H](NC(=O)c4ccccc4)c4ccccc4)C(C)=C1C3(C)C)[C@]1(OC(C)=O)CO[C@@H]1C[C@@H]2O	48.2

Same assay, conditions: 10 µM

Compound	growth
S=P(N1CC1)(N1CC1)N1CC1	98.2% and 61.8%
CC(=O)O[C@H]1C(=O)[C@@]2(C)[C@H]([C@H](OC(=O)c3ccccc3)[C@]3(O)C[C@H](OC(=O)[C@H](O)[C@@H](NC(=O)c4ccccc4)c4ccccc4)C(C)=C1C3(C)C)[C@]1(OC(C)=O)CO[C@@H]1C[C@@H]2O	22.8%

Same assay, conditions: 10 µM unless noted

Compound	growth
Cc1cc(C)c(N2C(=O)CC(Sc3ccccc3N)C2=O)c(C)c1 (stereo not given)	76.5%
Nc1nc(N)c2cc(Sc3ccc4ccccc4c3)ccc2n1	18.4%
CCC(=O)Oc1ccc(/C=N/NC(N)=S)nc1	10.8%
CCOC(=O)[C@]1(Br)CC[C@@]1(Br)C(=O)OCC	36.8%
CN(CC(=O)O)c1ccc(/C=C/c2ccnc3ccccc23)cc1	34.4%
CC1CCC2(C(=O)O)CCC3(C)C(=CCC4C5(C)CC(O)C(O)C(C)(CO)C5C(O)CC43C)C2C1C (stereo not given)	113%
ClCCn1c(CCl)nc2ccc(Cl)cc21	-52.7% (active)
COc1ccc(C(C#N)=C2C=CC(=NO)C=C2)cc1	58.4%
O=C1C=CC(=O)N1c1ccc(N2C(=O)C=CC2=O)cc1	-9.11% (active)
COc1cc(N)ccc1Nc1c2ccccc2nc2ccccc12	2.72% (active)
O=S(=O)(c1cc(Cl)ccc1O)c1cc(Cl)ccc1O	90.2%
CN(C)c1ccc(/C=C/c2ccnc3ccccc23)cc1N	54.8%
O=C1c2cccc3cc([N+](=O)[O-])cc(c23)C(=O)N1CCN1CCCC1	-17.9% (active)
Cn1ncc2cc3c(Nc4ccc(Cl)cc4)cccc3nc21	89%
COc1ccc2oc(-c3ccc(Cl)cc3)c(N3CCN(C)CC3)c2c1	12.5%
O=C(O)c1ccccc1.[Ag]	102%
COc1cccc(C(c2cc3c(cc2O)OCO3)N2CCOCC2)c1OC (stereo not given)	96%
Cc1cc(Cl)ccc1NC(=O)/C(Cl)=C1/Sc2ccccc2NC1=O	83.5%

Compound	growth
Cc1cc(N=C2C=CC(=[N+](C)C)C=C2)c(N)cc1N	91.3%
NCc1c(O)ccc2ccccc12	93.3%
Cc1cc(O)c2c(c1O)C(=O)C13C(=C2O)C(=O)C2C(O)C1C1C(O)C3C(=O)C3=C(O)c4c(O)cc(C)c(O)c4C(=O)C321 (stereo not given)	8.98% (active)
CCC(C)(c1ccc(O)c(C)c1)c1ccc(O)c(C)c1	130%
O=C(CNS(=O)(=O)Cc1ccccc1)NNc1ccccc1	35.4%
O=c1[nH]cc(/C=N\Nc2ccccc2)c(=O)[nH]1	49.6%
C=C1N(C)c2ccc(Cl)cc2C1(C)C	35.8%
S=C1SCN(CCc2ccccc2)CN1CCc1ccccc1	76.8%
Cc1c(-c2ccccc2)[nH]c2ccccc12	99.6%
O=C1c2ccccc2CCC1(Br)Br	-13.4% (active)
N#CC(=C1C=CC(=NO)C=C1)c1ccccc1	19.2%
O=Nc1ccc(Nc2ccccc2)cc1	15%
CN(C)CCNc1cccc2sc3ccc(O)cc3c(=O)c12	14.3%
O=C1C(Cl)=C(Cl)C(Cl)(Cl)C(Cl)C1(Cl)Cl (stereo not given)	94.8%
N#C/C(=C/N1C(=O)/C(=C/c2ccc([N+](=O)[O-])cc2)SC1=S)c1nc2ccccc2s1	78.8%
COc1ccc2c(c1)[nH]c1c(/C=C/c3ccccc3)nccc12	48%
CC[C@@]1(OC(=O)CN(C)C)C(=O)OCc2c1cc1n(c2=O)Cc2cc3c(N)cccc3nc2-1	-0.423% (active)
O=C(NC(=S)Nc1ccccn1)c1ccccc1	93.1%

Same assay, conditions: 100 µM

Compound	growth [%]
S=P(N1CC1)(N1CC1)N1CC1	22.6
